Laboratory results published in PubChem BioAssay (NCATS).
Records with an inconclusive call do not appear. A call without a number means that no potency is given here. Active and inactive are the calls of the source. Calls follow the shape of the dose curve; as a rule, active = well fitted inhibition curve with a large enough effect; inconclusive = small, poorly fitted or top-dose-only effect, or effect the other way; inactive = flat fitted curve, though single readings scatter.

Each compound was assayed against ATP-dependent 6-phosphofructokinase (Trypanosoma brucei brucei) (UniProt O15648) (assay: qHTS Validation Assay to Find Inhibitors of T. brucei phosphofructokinase (AID 485368)). Conditions: T. brucei PFK enzyme assay, qHTS 7-point titration; series mostly up to 57.5 µM.
Source text: NIH Molecular Libraries Probe Production Network [MLPCN]
NIH Chemical Genomics Center [NCGC]
PI Name: Malcolm Walkinshaw, University of Edinburgh
Various species of the protozoan family Trypanosomatidae are responsible for a range of serious human diseases in tropical and subtropical areas of the world. […] Many of the disorders caused by trypanosomatids are fatal if left untreated, but most currently used drugs are inefficient and toxic.
Oxidative metabolism involving the mitochondrial tricarboxylic acid cycle and oxidative phosphorylation are repressed in these parasites, and recent RNA interference (RNAi) experiments have shown that even partial depletion of certain individual glycolytic enzymes can lead to the death of cultured parasites. One such glycolytic enzyme, phosphofructokinase (PFK), catalyzes the formation of fructose-1,6-bisphosphate (F1,6BP) and ADP from fructose-6-phosphate (F6P) and ATP, and in many metabolic circumstances makes an important contribution to the control of flux through the glycolytic pathway. As a specific glycolytic target, PFK is particularly attractive as it catalyzes the first irreversible step in glycolysis, and structural and kinetic studies have shown very substantial and essential differences from corresponding host enzymes, allowing for the discovery of parasite-selective inhibitors.
The goal of this screen is to find small-molecule inhibitors of T. brucei PFK using a biochemical assay that measures PFK activity as a function of ADP production. A luminescence-based assay for T. brucei PFK activity has been developed which uses luciferase to detect production of ADP. Traditional luciferase-based nucleotide detection reagents rely on ATP production as a direct substrate for the luciferase reaction; however, PFK catalyzes the transfer of a phosphate from ATP to F6P, resulting in the net depletion of ATP. To directly measure the ADP product of the PFK reaction, we used the ADP-Glo detection kit (Promega), which utilizes two separate reactions to 1) deplete all remaining uncatalyzed ATP and 2) convert all remaining ADP to ATP, which is then detected through a traditional luciferase-coupled reaction. Compounds were screened as a concentration-titration series that ranged from 57 uM to 0.7 nM.
NCGC Assay Protocol Summary:
Substrate buffer was dispensed into white, solid 1536-well plates at 3uL/well in 0.1M triethanolamine (TEA) buffer, pH 8.0, containing final concentrations of 5 mM MgCl2, 0.01% Tween20, 0.5 mM fructose-6-phosphate (F6P) and 0.1mM ATP. Then, 23 nL of compounds or DMSO were delivered to each well using a pin tool. One uL T. brucei PFK (0.1M TEA, 0.01% Tween20, 0.1% bovine serum albumin (BSA) and 1.25nM PFK, final concentrations) was then dispensed, and plates were incubated at room temperature for 45 min. The luminescent detection reagent, ADP-Glo (Promega), was then added in two steps: the first reagent, ADP-Glo (which converts remaining uncatalyzed ATP), was added at 2.5uL/well and incubated for ten minutes at room temperature, and the second component, Kinase Detection reagent (which converts ADP to ATP as a substrate for luciferase-based luminescence), was added immediately after at 5uL/well, followed by one final ten minute room temperature incubation. The plates were measured on a ViewLux plate reader for luminescent signal using a clear filter with a one second exposure. The %Activity was determined from the corrected luminescence values. As no specific T. brucei PFK inhibitors have been identified in the literature, 1x (1.25nM) and 0x PFK enzyme controls (untreated) were included to normalize %Activity of identified inhibitors; 0x enzyme values corresponded to 100%Activity (full inhibition), while 1x PFK enzyme values were used to normalize 0%Activity (no inhibition).
Concentration-response curves were fitted to the signals arising from the resulting luminescence. […]
Potency is read from the fitted curve at half-maximal effect.

ATP-dependent 6-phosphofructokinase (Trypanosoma brucei brucei), sequence (O15648 whole entry, looked up): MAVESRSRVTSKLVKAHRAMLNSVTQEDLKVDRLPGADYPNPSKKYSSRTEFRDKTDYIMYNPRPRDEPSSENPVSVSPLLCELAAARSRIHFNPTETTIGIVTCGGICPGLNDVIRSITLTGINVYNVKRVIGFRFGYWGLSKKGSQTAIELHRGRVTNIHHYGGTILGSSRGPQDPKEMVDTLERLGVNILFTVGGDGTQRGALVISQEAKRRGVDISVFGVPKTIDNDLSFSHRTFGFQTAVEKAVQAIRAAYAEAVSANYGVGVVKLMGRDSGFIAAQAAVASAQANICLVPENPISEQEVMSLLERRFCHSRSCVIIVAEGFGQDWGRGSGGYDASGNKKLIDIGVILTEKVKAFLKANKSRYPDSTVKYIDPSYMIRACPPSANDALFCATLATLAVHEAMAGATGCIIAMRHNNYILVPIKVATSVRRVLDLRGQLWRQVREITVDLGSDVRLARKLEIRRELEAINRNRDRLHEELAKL

Row | SMILES | Potency
1 | Nc1c2c(nc3ccccc13)CCCC2 | inactive
2 | CN(C)CCC=C1c2ccccc2C=Cc2ccccc21 | inactive
3 | NCCc1cnc[nH]1 | inactive
4 | CC(CCc1ccc(O)cc1)NCCc1ccc(O)c(O)c1 (stereo not given) | inactive
5 | CN1CCN(C2=Nc3cc(Cl)ccc3Nc3ccccc32)CC1 | inactive
6 | CC(C)C(=O)Nc1ccc([N+](=O)[O-])c(C(F)(F)F)c1 | inactive
7 | Nc1nc2c(ncn2COC(CO)CO)c(=O)[nH]1 | inactive
8 | Cc1ccc(C(=O)Nc2ccc(S(=O)(=O)O)c3cc(S(=O)(=O)O)cc(S(=O)(=O)O)c23)cc1NC(=O)c1cccc(NC(=O)Nc2cccc(C(=O)Nc3cc(C(=O)Nc4ccc(S(=O)(=O)O)c5cc(S(=O)(=O)O)cc(S(=O)(=O)O)c45)ccc3C)c2)c1 | 0.675 µM (active)
9 | NCCS(=O)(=O)O | inactive
10 | Cc1cnc(C(=O)NCCc2ccc(S(=O)(=O)NC(=O)NC3CCCCC3)cc2)cn1 | inactive
11 | COc1nc(C)nc(Cl)c1NC1=NCCN1 | inactive
12 | Nc1ccn([C@H]2CC[C@@H](CO)O2)c(=O)n1 | inactive
13 | Cc1cc(C(C)(C)C)cc(C)c1CC1=NCCN1 | inactive
14 | CN(C)c1nc(N(C)C)nc(N(C)C)n1 | inactive
15 | CC(C)Cc1ccc(C(C)C(=O)O)cc1 (stereo not given) | inactive
16 | CCC1(c2ccccc2)C(=O)NCNC1=O | inactive
17 | CN1CCC(=C2c3ccccc3C=Cc3ccccc32)CC1 | inactive
18 | COc1cc2nc(N3CCN(C(=O)c4ccco4)CC3)nc(N)c2cc1OC | inactive
19 | CC12CC3CC(C)(C1)CC(N)(C3)C2 | inactive
20 | CCCNCC(O)COc1ccccc1C(=O)CCc1ccccc1 (stereo not given) | inactive

Row | SMILES | Potency
21 | NCCCCCC(=O)O | inactive
22 | Nc1nnc(-c2cccc(Cl)c2Cl)c(N)n1 | inactive
23 | CN(C)C(=O)C(CCN1CCC(O)(c2ccc(Cl)cc2)CC1)(c1ccccc1)c1ccccc1 | inactive
24 | NC(=O)NO | inactive
25 | CC(C)NCC(O)COc1ccc(CCOCC2CC2)cc1 (stereo not given) | inactive
26 | COc1ccc(C2CNC(=O)C2)cc1OC1CCCC1 (stereo not given) | inactive
27 | CCN1CCCC1CNC(=O)c1cc(S(=O)(=O)CC)c(N)cc1OC (stereo not given) | inactive
28 | OCCN(CCO)c1nc(N2CCCCC2)c2nc(N(CCO)CCO)nc(N3CCCCC3)c2n1 | inactive
29 | CN(Cc1cnc2nc(N)nc(N)c2n1)c1ccc(C(=O)N[C@@H](CCC(=O)O)C(=O)O)cc1 | 37.9 µM (active)
30 | CN1C2CCC1CC(OC(=O)C(CO)c1ccccc1)C2 (stereo not given) | inactive
31 | CCC1(C)CC(=O)NC1=O (stereo not given) | inactive
32 | O=C(Nc1ccc([N+](=O)[O-])cc1Cl)c1cc(Cl)ccc1O | inactive
33 | O=c1c(-c2ccc(O)cc2)coc2cc(O)cc(O)c12 | inactive
34 | COc1ccccc1N1CCN(CC(O)COc2cccc3ccccc23)CC1 (stereo not given) | inactive
35 | CC1COc2c(N3CCN(C)CC3)c(F)cc3c(=O)c(C(=O)O)cn1c23 (stereo not given) | inactive
36 | O=C1Cc2cc(CCN3CCN(c4nsc5ccccc45)CC3)c(Cl)cc2N1 | inactive
37 | NC(=O)OCC(COC(N)=O)c1ccccc1 | inactive
38 | C[C@](N)(Cc1ccc(O)c(O)c1)C(=O)O | 9.53 µM (active)
39 | COc1ccc2c(c1)c(CC(=O)O)c(C)n2C(=O)c1ccc(Cl)cc1 | inactive
40 | COc1ccccc1OCC(O)CN1CCN(CC(=O)Nc2c(C)cccc2C)CC1 (stereo not given) | inactive
